Rows were chosen to be rich in hits. Some 15% of all compounds tested hit in one or more screens of this group.
DT40 TDP1 no CPT – qHTS for Inhibitors of human tyrosyl-DNA phosphodiesterase 1 (TDP1): qHTS in cells in absence of CPT; DT40 Tdp1-/- hTDP1 cells, no CPT, ATP luminescence, 48 h; Potency, µM (doses to about 46.2 µM), for inactives: at the highest dose activity change, negative = growth inhibition, most hits filed as inhibitors; 420,000 compounds, 15% hits; also: nearly all actives have a fitted effect of over 55% in size
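Stably hTDP1-transfected Tdp1-null chicken DT40 cells were treated with library compounds minus camptothecin and grown for at least 48 hr at 37 °C, after which cellular ATP was quantified by luminescence.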
ELG1 DNA repair – qHTS screen for small molecules that inhibit ELG1-dependent DNA repair in human embryonic kidney (HEK293T) cells expressing luciferase-tagged ELG1; HEK293T ELG1-luciferase reporter, luminescence, 16 h; DNA damage induced by 5-fluorouridine; 330,000 compounds, 2.3% hits; Potency, µM (highest dose often 46.1 µM), for inactives: top-dose activity change, negative = inhibition, usual class: inhibitors; AID 504467, 2011; also: nearly all actives have a fitted effect of over 55% in size
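Overnight (16 hr) co-exposure of 2,000 cells/well to 5-fluorouridine and compound at 37 °C preceded detection. Luciferase was quantified via ONE-Glo luminescence; loss of signal denotes inhibition.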
RORgamma inh – qHTS for inhibitors of ROR gamma transcriptional activity | 310,000 compounds, 5.4% hits | Potency, µM (titrated, usually from 53.6 µM), inactives show at the highest dose activity change, negative = inhibition, hits mostly inhibitors | Nuclear receptor ROR-gamma (Mus musculus), P51450 | Drosophila S2 Gal4-RORgamma UAS-luciferase reporter, 20 h; also: nearly all actives have a fitted effect of over 60% in size
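Read-out: Photinus luciferase luminescence; inhibitors lower reporter signal. Insect Schneider cells with Gal4-ROR gamma fusion under metallothionein promoter, UAS reporter; 700 uM final copper sulfate induction, 20 hr, ambient temperature.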
ALOX12 inh – Primary qHTS assay for inhibitors of human arachidonate 12S-lipoxygenase (ALOX12): Round 2 | Polyunsaturated fatty acid lipoxygenase ALOX12 (Homo sapiens), P18054 | purified 12hLO, xylenol orange hydroperoxide absorbance | Potency, µM (titrated, usually from 108 µM), for inactives: at the highest dose activity change, negative = inhibition, hits mostly inhibitors | 580,000 compounds, 1.1% hits | AID 1671190, 2021
Target sequence (P18054 whole entry, looked up): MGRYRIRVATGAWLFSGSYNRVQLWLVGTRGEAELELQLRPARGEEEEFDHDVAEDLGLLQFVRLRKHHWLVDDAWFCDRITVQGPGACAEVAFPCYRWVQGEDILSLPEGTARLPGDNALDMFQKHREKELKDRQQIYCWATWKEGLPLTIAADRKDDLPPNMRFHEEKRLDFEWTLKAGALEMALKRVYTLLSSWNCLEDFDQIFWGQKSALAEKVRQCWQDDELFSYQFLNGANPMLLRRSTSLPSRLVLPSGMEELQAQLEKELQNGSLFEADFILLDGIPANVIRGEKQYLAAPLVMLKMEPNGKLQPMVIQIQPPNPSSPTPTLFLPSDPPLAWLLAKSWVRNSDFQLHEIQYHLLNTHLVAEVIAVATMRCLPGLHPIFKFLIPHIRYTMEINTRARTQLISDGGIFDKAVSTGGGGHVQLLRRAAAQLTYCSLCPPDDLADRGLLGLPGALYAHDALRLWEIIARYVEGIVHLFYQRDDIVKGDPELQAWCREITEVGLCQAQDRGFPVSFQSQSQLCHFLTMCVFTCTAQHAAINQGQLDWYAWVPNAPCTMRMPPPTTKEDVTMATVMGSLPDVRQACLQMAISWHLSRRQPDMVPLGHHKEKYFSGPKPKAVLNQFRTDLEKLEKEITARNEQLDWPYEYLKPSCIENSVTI
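Hydroperoxide product was detected by ferrous iron/xylenol orange as the 573 to 405 nm absorbance ratio. Arachidonic acid at 40 uM (final) was turned over for 30 min at room temperature by 150 nM human 12hLO, pH 7.0 Hepes buffer, after 15 min compound preincubation.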
DT40 TDP1 CPT – qHTS for Inhibitors of human tyrosyl-DNA phosphodiesterase 1 (TDP1): qHTS in cells in presence of CPT. chicken DT40 Tdp1-/-;hTDP1 cells + 20 nM CPT, ATP luminescence, 48 h. 420,000 compounds, 12% hits. Potency, µM (top dose mostly 46.2 µM), for the others: top-dose activity change, negative = growth inhibition, actives largely listed as inhibitors; also: nearly all actives have a fitted effect of over 55% in size
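Chicken DT40 Tdp1-/- cells stably complemented with human TDP1 were seeded at 400 cells/well in medium containing 20 nM camptothecin, exposed to pin-transferred compounds, and grown at 37 °C for at least 48 hr. Viability was read as ATP luminescence.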
VP16 counter – VP16 counterscreen qHTS for inhibitors of ROR gamma transcriptional activity | Drosophila S2 Gal4-VP16 UAS-luciferase, luminescence, 20 h | Potency, µM (highest dose often 53.6 µM), without a hit: at the top dose activity, negative = inhibition, usual class: inhibitors | 310,000 compounds, 3.5% hits | AID 2546, 2010;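 also: Gal4-VP16 expression switched on by copper sulfate through the metallothionein promoter; nearly all actives have a fitted effect of over 50% in size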
The depositor's hits bear a star; ? = inconclusive; . = not tested or not shown; [ ] = another dose, or the depositor's remark. Calls follow the shape of the dose curve; as a rule, active = well fitted curve in the direction sought with a large enough effect; inconclusive = small, poorly fitted or top-dose-only effect, or another doubt; inactive = no such curve, though single readings can be large; an effect the other way counts as inactive or inconclusive. % is scaled to controls: 0 for no effect and ±100 for the full control effect; potency is read from the fitted curve at half-maximal effect.

SMILES	DT40 TDP1 no CPT	ELG1 DNA repair	RORgamma inh	ALOX12 inh	DT40 TDP1 CPT	VP16 counter
O=C(NC1CCCCC1)N1CCC2(CC1)Nc1ccccc1-n1cccc12	.	.	.	-2%	.	.
COCCCNC(=O)CC1CC2CCC1C2 (stereo not given)	.	.	.	4%	.	.
NC(=O)Nc1ccc(Nc2ccccc2)cc1	-28%	?	24%	-9%	?	-6%
O=C(Nc1cccc2ccccc12)c1cc(F)c(F)cc1Cl	.	.	.	-3%	.	.
Cc1nc(C(=O)NCCO)cc2c1[nH]c1ccccc12	-6%	14%	14%	0%	9%	-6%
O=C(O)C(c1c[nH]c2ccccc12)N1CCN(S(=O)(=O)c2ccccc2)CC1 (stereo not given)	.	.	.	-24%	.	.
COc1ccc(CCC(=O)N2c3ccccc3N=C(c3ccc(C(F)(F)F)cc3)C2C(=O)NC(C)C)cc1 (stereo not given)	?	.	.	-10%	23µM*	.
CCc1ccc(S(=O)(=O)c2nnn3c2nc(NCCC(C)C)c2cc(Cl)ccc23)cc1	21µM*	.	.	-29%	?	.
Cc1cccc(OCC(=O)Nc2nc3c(s2)CC(C(C)(C)C)CC3)c1C (stereo not given)	18µM*	.	.	?	16µM*	.
O=c1c(/C=N/OCc2ccc(Cl)cc2Cl)c[nH]n1-c1cccc(Cl)n1	?	?	13µM*	-24%	?	20µM*
COC(=O)COc1ccc(C(=O)N[C@@H]2CN(C(=O)NC(C)C)CCC[C@H]2O)cc1	.	.	.	30%[176 µM]	.	.
N#CC(C(=O)NCCc1ccccc1)c1nc2ccccc2nc1N1CCOCC1 (stereo not given)	?	?	-25%	449%	16µM*	-7%
Cc1ccc(C(=O)N/N=C/c2ccccc2)cc1	.	.	.	-41%	.	.
O=C(Nc1cccc2ccccc12)c1ccccc1	-21%	?	1%	0%	?	1%
Cc1oc(-c2ccccc2F)nc1CN1CCC(C(=O)NC2CCCCCCC2)CC1	23µM*	5%	-5%	.	?	5%
COc1ccc(NC(=O)N2CCN(c3nc(C)cc(N4CCOCC4)n3)CC2)cc1	.	.	.	-4%	.	.
Cc1ccc2nc(N3CCN(S(=O)(=O)c4ccc5c(c4)OCCO5)CC3)c(C#N)cc2c1	?	-19%	14%	-4%	11µM*	1%
CCOc1cc(/C=N/NC(=O)N/N=C/c2ccc(O)c(OCC)c2)ccc1O	2.9µM*	.	.	83%	2.6µM*	.
CNC(=S)NNC(=O)c1cccn(Cc2ccc(Cl)cc2Cl)c1=O	.	6%	37%	-28%	.	-4%
CC(SC1=NCCS1)C(=O)Nc1nnc(-c2ccc(Cl)cc2)s1 (stereo not given)	21µM*	?	5µM*	3%[57.4 µM]	15µM*	8.9µM*
Brc1ccc(CNCCCSc2ncccn2)cc1	16µM*	-5%	.	?	15µM*	.
CCOc1cccc(-c2cc(C(=O)NCCCN3CCOCC3)c3ccccc3n2)c1	.	.	.	-7%	.	.
COc1ccc(/C=C(/C#N)c2nc(-c3ccc(-c4ccccc4)cc3)cs2)cc1OC	12µM*	.	.	-19%	?	.
COc1cc(C=O)ccc1OCC(=O)Nc1cccc(S(=O)(=O)N(C)c2ccccc2)c1	12µM*	?	.	13%	?	.
CC(C)CNS(=O)(=O)c1ccc(CCC(=O)N2CCCC2)cc1	11%	-1%	-19%	-4%	22%	-7%

Source: PubChem (National Center for Advancing Translational Sciences (NCATS))
